Source: PubChem BioAssay (Tox21)
Records with an inconclusive call do not appear. Where a call stands in place of a potency, no number is given. The source made the active and inactive calls. Calls come from the whole dose curve; as a rule, active = well fitted curve in the direction sought with a large enough effect in the repeat runs; inconclusive = weak or mixed curves; inactive = no such curve, though single readings can be large; an effect the other way counts as inactive or inconclusive.

System: not listed separately
Assay: qHTS assay to identify small molecule antagonists of the estrogen related receptor (ERR) signaling pathway from Tox21 library - cell viability counter screen (AID 1224834); note: nearly all actives have a fitted effect of over 30% in size
Settings: ERR reporter cells viability, CellTiter-Fluor, 17.5 h; series mostly up to 92.4 µM
Procedure, shortened: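 Viability readout (CellTiter-Fluor fluorescence, 30 min at 37 C) multiplexed with the ERR assay; cells treated 17.5 h at 37 C with compounds delivered in DMSO.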
Potency is the fitted concentration of half-maximal effect.

SMILES	Potency	viability change, negative = cytotoxic
COC(=O)/C=C(/C)N	inactive	
CC(=O)Nc1ccc(C)c(Cl)c1	inactive	
CC(C)Nc1nc(N)nc(Cl)n1	inactive	
CC/C=C\CCOC(=O)CCCCC	inactive	
CC(Oc1c(Cl)cccc1Cl)C1=NCCN1 (stereo not drawn)	inactive	
Nc1ccc(Oc2ccc(N)c(N)c2)cc1	27.3 µM (active)	
CCc1cc(Cl)c(OC)c(C(=O)NC[C@@H]2CCCN2CC)c1O	inactive	
CCCN(CCC)C(=O)C(CCC(=O)O)NC(=O)c1ccccc1 (stereo not drawn)	inactive	
O=c1[nH]cnc2c1ncn2[C@@H]1O[C@H](CO)[C@@H](O)[C@H]1O	inactive	
CC(C)(CO)[C@@H](O)C(=O)NCCC(=O)O	inactive	
CCN1CC(CCN2CCOCC2)C(c2ccccc2)(c2ccccc2)C1=O (stereo not drawn)	inactive	
CC1(O)CSC(C)(O)CS1 (stereo not drawn)	inactive	
CCCCCCn1c(=O)c2c(ncn2C)n(C)c1=O	inactive	
CCCCCCC	inactive	
O=C(O)[C@@H]1CSCN1	inactive	
CCOc1ccc(NS(=O)(=O)c2ccc(N)cc2)nn1	inactive	
CCOC(=O)C1CC(=O)C(=C(O)C2CC2)C(=O)C1 (stereo not drawn)	inactive	
CC1=C(CC(=O)O)c2cc(F)ccc2/C1=C\c1ccc(S(C)(=O)=O)cc1	inactive	
CCOC(=O)[C@H](CCc1ccccc1)N[C@@H](C)C(=O)N1Cc2cc(OC)c(OC)cc2C[C@H]1C(=O)O	inactive	
Cc1ccc([N+](=O)[O-])cc1Cl	inactive	

SMILES	Potency	viability change, negative = cytotoxic
C[C@@H]1CN(c2c(F)c(N)c3c(=O)c(C(=O)O)cn(C4CC4)c3c2F)C[C@H](C)N1		-1.89% [at 19 µM] (inactive)
O=C1CCCc2ccccc21	inactive	
CN(CC1(C)CCCO1)S(=O)(=O)c1ccc(Cl)c(S(N)(=O)=O)c1 (stereo not drawn)	inactive	
CC(C)C(=O)OC/C=C/c1ccccc1	inactive	
Cc1c[nH]c(=S)[nH]c1=O	inactive	
O=c1[nH]c(=O)n([C@H]2C[C@H](O)[C@@H](CO)O2)cc1C(F)(F)F	inactive	
FC(F)(F)C(F)(F)C(F)(F)C(F)(F)C(F)(F)C(F)(F)C(F)(F)C(F)(F)Br	inactive	
CC(C)OC(C)C	inactive	
Cc1cc2c(s1)Nc1ccccc1N=C2N1CCN(C)CC1	5.96 µM (active)	
O=C(Cl)c1cccc([N+](=O)[O-])c1	inactive	
COc1ccccc1OCC(O)COC(N)=O (stereo not drawn)	inactive	
C=CCCCCCCCCO	inactive	
Cc1nnc(SCC2=C(C(=O)O)N3C(=O)[C@@H](NC(=O)Cn4cnnn4)[C@H]3SC2)s1	inactive	
Cc1cc2nc(N)sc2cc1C	inactive	
NNS(=O)(=O)c1ccc(Oc2ccc(S(=O)(=O)NN)cc2)cc1	inactive	
CCN(CC)CCOc1ccc(Cc2ccccc2)cc1	inactive	
CC(C)=CCCC(C)CCOC=O (stereo not drawn)	inactive	
CCCCNc1cc(C(=O)O)cc(S(N)(=O)=O)c1Oc1ccccc1	inactive	
CN(C)Cc1ccccc1	inactive	

Molecular target: Luciferin 4-monooxygenase (Photinus pyralis) (UniProt P08659)
Assay: qHTS assay to identify small molecule inhibitors of firefly luciferase (AID 1224835); note: nearly all actives have a fitted effect of over 25% in size
Settings: purified P. pyralis luciferase, luminescence inhibition; series mostly up to 115 µM
Procedure, shortened: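 Quantitative HTS format; KM concentrations of both substrates. Purified P. pyralis FLuc activity quantified from luminescence images.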

Sequence of Luciferin 4-monooxygenase (Photinus pyralis) (P08659 whole entry, looked up): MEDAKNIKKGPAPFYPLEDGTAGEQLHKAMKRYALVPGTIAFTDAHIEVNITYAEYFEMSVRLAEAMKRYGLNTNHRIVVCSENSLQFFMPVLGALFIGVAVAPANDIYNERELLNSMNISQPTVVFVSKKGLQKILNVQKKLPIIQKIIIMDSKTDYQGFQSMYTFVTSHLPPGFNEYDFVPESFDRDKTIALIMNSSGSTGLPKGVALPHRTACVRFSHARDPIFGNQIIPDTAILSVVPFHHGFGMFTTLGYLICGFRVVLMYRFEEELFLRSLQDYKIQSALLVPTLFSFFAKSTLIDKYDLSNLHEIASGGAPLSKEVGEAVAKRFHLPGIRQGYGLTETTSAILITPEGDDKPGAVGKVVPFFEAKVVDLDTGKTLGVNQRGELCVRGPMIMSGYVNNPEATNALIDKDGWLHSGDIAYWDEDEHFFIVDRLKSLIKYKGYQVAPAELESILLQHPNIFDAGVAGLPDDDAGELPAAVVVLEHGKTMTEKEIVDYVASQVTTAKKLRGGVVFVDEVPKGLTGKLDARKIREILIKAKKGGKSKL

SMILES	Potency	activity change, negative = inhibition
COC(=O)/C=C(/C)N	inactive	
CC(=O)Nc1ccc(C)c(Cl)c1	inactive	
CC(C)Nc1nc(N)nc(Cl)n1	inactive	
CC/C=C\CCOC(=O)CCCCC	inactive	
CC(Oc1c(Cl)cccc1Cl)C1=NCCN1 (stereo not drawn)	inactive	
Nc1ccc(Oc2ccc(N)c(N)c2)cc1	7.96 µM (active)	
CCc1cc(Cl)c(OC)c(C(=O)NC[C@@H]2CCCN2CC)c1O	inactive	
CCCN(CCC)C(=O)C(CCC(=O)O)NC(=O)c1ccccc1 (stereo not drawn)	inactive	
O=c1[nH]cnc2c1ncn2[C@@H]1O[C@H](CO)[C@@H](O)[C@H]1O	inactive	
CC(C)(CO)[C@@H](O)C(=O)NCCC(=O)O	inactive	
CCN1CC(CCN2CCOCC2)C(c2ccccc2)(c2ccccc2)C1=O (stereo not drawn)	inactive	
CC1(O)CSC(C)(O)CS1 (stereo not drawn)	inactive	
CCCCCCn1c(=O)c2c(ncn2C)n(C)c1=O	inactive	
CCCCCCC	inactive	
O=C(O)[C@@H]1CSCN1	inactive	
CCOc1ccc(NS(=O)(=O)c2ccc(N)cc2)nn1	inactive	
CCOC(=O)C1CC(=O)C(=C(O)C2CC2)C(=O)C1 (stereo not drawn)	inactive	
CC1=C(CC(=O)O)c2cc(F)ccc2/C1=C\c1ccc(S(C)(=O)=O)cc1	inactive	
CCOC(=O)[C@H](CCc1ccccc1)N[C@@H](C)C(=O)N1Cc2cc(OC)c(OC)cc2C[C@H]1C(=O)O	inactive	
Cc1ccc([N+](=O)[O-])cc1Cl	inactive	

SMILES	Potency	activity change, negative = inhibition
C[C@@H]1CN(c2c(F)c(N)c3c(=O)c(C(=O)O)cn(C4CC4)c3c2F)C[C@H](C)N1		0.766% [at 23.6 µM] (inactive)
O=C1CCCc2ccccc21	inactive	
CN(CC1(C)CCCO1)S(=O)(=O)c1ccc(Cl)c(S(N)(=O)=O)c1 (stereo not drawn)	inactive	
CC(C)C(=O)OC/C=C/c1ccccc1	71 µM (active)	
Cc1c[nH]c(=S)[nH]c1=O	inactive	
O=c1[nH]c(=O)n([C@H]2C[C@H](O)[C@@H](CO)O2)cc1C(F)(F)F	inactive	
FC(F)(F)C(F)(F)C(F)(F)C(F)(F)C(F)(F)C(F)(F)C(F)(F)C(F)(F)Br	inactive	
CC(C)OC(C)C	inactive	
Cc1cc2c(s1)Nc1ccccc1N=C2N1CCN(C)CC1	inactive	
O=C(Cl)c1cccc([N+](=O)[O-])c1	inactive	
COc1ccccc1OCC(O)COC(N)=O (stereo not drawn)	inactive	
C=CCCCCCCCCO	inactive	
Cc1nnc(SCC2=C(C(=O)O)N3C(=O)[C@@H](NC(=O)Cn4cnnn4)[C@H]3SC2)s1	inactive	
Cc1cc2nc(N)sc2cc1C	5.69 µM (active)	
NNS(=O)(=O)c1ccc(Oc2ccc(S(=O)(=O)NN)cc2)cc1	inactive	
CCN(CC)CCOc1ccc(Cc2ccccc2)cc1	inactive	
CC(C)=CCCC(C)CCOC=O (stereo not drawn)	inactive	
CCCCNc1cc(C(=O)O)cc(S(N)(=O)=O)c1Oc1ccccc1	inactive	
CN(C)Cc1ccccc1	inactive	
